The results in this text go back to PubChem BioAssay.

Records with an inconclusive call do not appear. The source made the active and inactive calls.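 Rule for the calls, unless noted: active = normalized viability below 100% at a tested concentration; inactive = the rest.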

Test [1] in a line: growth inhibition of DIPG glioma cells, dose response, cell-based, SU-DIPG-XVII, MIPE5.0, CellTiter-Glo, qHTS (AID 1347060; cut-off not given, nearly all actives have AC50 up to about 26 µM;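 for AC50: cells exposed to compound for 48 hours before viability readout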). The conditions noted are these: SU-DIPG-XVII viability, CellTiter-Glo ATP luminescence.
Test [2] can be described thus: growth inhibition of DIPG glioma cells, dose response, cell-based, SU-DIPG-XIII, MIPE4.0, CellTiter-Glo, qHTS (AID 1347061; cut-off not given, nearly all actives have AC50 up to about 37 µM;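 note: cells exposed to compound for 48 hours before readout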). To be noted: SU-DIPG-XIII viability, CellTiter-Glo ATP luminescence.
Test [3] is described as follows: growth inhibition of DIPG glioma cells, dose response, cell-based, JHH-DIPG-1, MIPE4.0, CellTiter-Glo, qHTS (AID 1347062; cut-off not given, nearly all actives have AC50 up to about 27 µM;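 for AC50: cells exposed to compound for two days before readout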). The conditions noted are these: JHH-DIPG-1 viability, CellTiter-Glo ATP luminescence.
Test [4] in a line: growth inhibition of DIPG glioma cells, dose response, cell-based, SU-DIPG-IV, MIPE4.0, CellTiter-Glo, qHTS (AID 1347063; cut-off not given, nearly all actives have AC50 up to about 30 µM;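 note: compound exposure lasted 48 hours before the viability readout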). To be noted: SU-DIPG-IV viability, CellTiter-Glo ATP luminescence.
Test [5] in a line: growth inhibition of DIPG glioma cells, dose response, cell-based, SU-DIPG-XIII, MIPE5.0, CellTiter-Glo, qHTS (AID 1347064; cut-off not given, nearly all actives have AC50 up to about 23 µM;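 for AC50: cells exposed to compound for 48 hours before the viability read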). The conditions noted are these: SU-DIPG-XIII viability, CellTiter-Glo ATP luminescence.
Test [6] in a line: viability loss in pontine glioma line – cell-based, SU-DIPG-XXV, MIPE5.0, CellTiter-Glo, qHTS, dose response (AID 1347065; cut-off not given, nearly all actives have AC50 up to about 26 µM;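 note: cells exposed to compound for 48 hours before ATP readout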). The conditions noted are these: CellTiter-Glo ATP luminescence.
Test [7] in a line: JHH-DIPG-1 glioma cell viability, MIPE5.0 library, CellTiter-Glo luminescence, qHTS (AID 1347067; cut-off not given, nearly all actives have AC50 up to about 26 µM;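 note: cells exposed to compound for 48 hours before readout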). The conditions noted are these: JHH-DIPG-1 glioma viability, CellTiter-Glo ATP luminescence.
The nature of test [8]: sensitizers of A549 cells to miR-34 induction, primary screen, imaging, A549 dox-inducible miR-34, nuclei and caspase counts (AID 1347080;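 active = compounds whose cell count with miR-34 switched on is under 0.7 times the count with it off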). The conditions noted are these: A549 miR-34 inducible, Hoechst nuclei count, 48 h.
A short description of test [9]: survival rescue of mitochondrial mutant cells in low glucose, primary screen, MELAS cybrids, Rieske KO mouse fibroblasts, CellTiter-Glo (AID 1508586;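 active = mean z-score across replicates of 1.96 or higher in either the MELAS or the Rieske mutant cell line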;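 note: z relative to plate mean and SD of compound and empty wells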).
Test [10] in a line: ovarian cancer cell viability with rucaparib, profiling panel, oncology-focused library, rucaparib conditional (AID 1508598). The conditions noted are these: patient-derived ovarian cancer cells, CellTiter-Glo viability, 144 h, stronger effect = lower value.
Test [11] in a line: SU-DIPG-VI glioma cell viability, MIPE4.0 library, CellTiter-Glo luminescence, qHTS (AID 1347066; cut-off not given, nearly all actives have AC50 up to about 30 µM;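 note: cells exposed to compound for 48 hours before readout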). The conditions noted are these: CellTiter-Glo ATP luminescence.
Test [12] is described as follows: SU-DIPG-XXV glioma cell viability, MIPE5.0 library, qHTS (AID 1347068; cut-off not given, nearly all actives have IC50 up to about 30 µM).

For `Cn1cc(CNCC2CCN(c3ncc(C(=O)NO)cn3)CC2)c2ccccc21`, the AC50 in [1] was 417 nM (active); in [2], 2640 nM (active); in test [3] it was 332 nM (active); in test [4] it was 418 nM (active); in test [5], 209 nM (active); in [6], 132 nM (active). The AC50 in test [7] is 209 nM (active). Further, the fold change in test [8] (stronger effect = lower value, cell number ratio, induced over uninduced) is 0.846 (inactive); in test [8] (measured here: relative caspase fold change +Dox/-Dox) it was 0.734. Further, the cell count in test [8] (measured here: total cells with miR-34 induction, stronger effect = lower value) was 984; in test [8] (measured here: total cells without miR-34 induction) it was 1160. In addition, the z-score was -0.103 (inactive) in test [9] (MELAS cybrid survival, CellTiter-Glo 48 h, stronger effect = higher value) and -2.7 in test [9] (Rieske KO mouse fibroblast survival, CellTiter-Glo 72 h). Moreover, the viability in [10] (at 0.000305 µM, OCI-C5x cells, with rucaparib 10 µM, 100% = cells with rucaparib alone) was 126% (inactive); in [10] (at 0.000305 µM, OCI-C5x cells, without rucaparib), 118% (inactive); in test [10] (at 0.000305 µM, OCI-P5x cells, with rucaparib 20 µM, 100% = cells with rucaparib alone), 95.4% (active); in test [10] (at 0.000305 µM, OCI-P5x cells, without rucaparib), 92.2% (active); in test [10] (at 0.00122 µM, OCI-C5x cells, with rucaparib 10 µM, 100% = cells with rucaparib alone) it was 125% (inactive); in [10] (at 0.00122 µM, OCI-C5x cells, without rucaparib) it was 133% (inactive). Besides, the viability in test [10] (at 0.00122 µM, OCI-P5x cells, with rucaparib 20 µM, 100% = cells with rucaparib alone) was 104% (inactive); in test [10] (at 0.00122 µM, OCI-P5x cells, without rucaparib) it was 95.8% (active); in test [10] (at 0.00488 µM, OCI-C5x cells, with rucaparib 10 µM, 100% = cells with rucaparib alone), 116% (inactive); in test [10] (at 0.00488 µM, OCI-C5x cells, without rucaparib) it was 138% (inactive); in test [10] (at 0.00488 µM, OCI-P5x cells, with rucaparib 20 µM, 100% = cells with rucaparib alone), 76.6% (active); in test [10] (at 0.00488 µM, OCI-P5x cells, without rucaparib), 85.4% (active). In addition, the viability is 96.2% (active) in test [10] (at 0.0195 µM, OCI-C5x cells, with rucaparib 10 µM, 100% = cells with rucaparib alone); 99.7% (active) in test [10] (at 0.0195 µM, OCI-C5x cells, without rucaparib); 32.6% (active) in [10] (at 0.0195 µM, OCI-P5x cells, with rucaparib 20 µM, 100% = cells with rucaparib alone); 51.7% (active) in [10] (at 0.0195 µM, OCI-P5x cells, without rucaparib); 7.04% (active) in test [10] (at 0.0781 µM, OCI-C5x cells, with rucaparib 10 µM, 100% = cells with rucaparib alone); 7.55% (active) in test [10] (at 0.0781 µM, OCI-C5x cells, without rucaparib). Moreover, the viability in test [10] (at 0.0781 µM, OCI-P5x cells, with rucaparib 20 µM, 100% = cells with rucaparib alone) was 3.73% (active); in test [10] (at 0.0781 µM, OCI-P5x cells, without rucaparib) it was 9.01% (active); in test [10] (at 0.313 µM, OCI-C5x cells, with rucaparib 10 µM, 100% = cells with rucaparib alone), 5.05% (active); in test [10] (at 0.313 µM, OCI-C5x cells, without rucaparib) it was 5.83% (active); in test [10] (at 0.313 µM, OCI-P5x cells, with rucaparib 20 µM, 100% = cells with rucaparib alone) it was 1.63% (active); in [10] (at 0.313 µM, OCI-P5x cells, without rucaparib) it was 1.83% (active). Further, the viability in test [10] (at 1.25 µM, OCI-C5x cells, with rucaparib 10 µM, 100% = cells with rucaparib alone) was 3.87% (active); in test [10] (at 1.25 µM, OCI-C5x cells, without rucaparib), 5.39% (active); in [10] (at 1.25 µM, OCI-P5x cells, with rucaparib 20 µM, 100% = cells with rucaparib alone), 1.03% (active); in test [10] (at 1.25 µM, OCI-P5x cells, without rucaparib) it was 0.724% (active); in [10] (at 5 µM, OCI-C5x cells, with rucaparib 10 µM, 100% = cells with rucaparib alone) it was 4.54% (active); in [10] (at 5 µM, OCI-C5x cells, without rucaparib), 5.34% (active). For the same compound, the viability was 1.24% (active) in test [10] (at 5 µM, OCI-P5x cells, with rucaparib 20 µM, 100% = cells with rucaparib alone) and 1.13% (active) in [10] (at 5 µM, OCI-P5x cells, without rucaparib).
As to `O=C(CCN1CCN(C(=O)OCc2cc(Cl)cc(Cl)c2)CC1)c1ccc2[nH]c(=O)oc2c1`, the values for the AC50 in [1], in test [5] and in test [7] were 20900 nM (active), 23500 nM (active) and 16600 nM (active), respectively. Moreover, the result in test [2], in test [3], in test [4], in test [11] and in test [12] was inactive.
`CCCCCCCCCC(=O)N[C@@H](Cc1c[nH]c2ccccc12)C(=O)N[C@H](CC(N)=O)C(=O)N[C@@H](CC(=O)O)C(=O)N[C@@H]1C(=O)NCC(=O)N[C@@H](CCCN)C(=O)N[C@@H](CC(=O)O)C(=O)N[C@H](C)C(=O)N[C@@H](CC(=O)O)C(=O)NCC(=O)N[C@H](CO)C(=O)N[C@@H]([C@@H](C)CC(=O)O)C(=O)N[C@@H](CC(=O)c2ccccc2N)C(=O)O[C@@H]1C`: the result in test [1], in test [2], in test [3], in test [4], in [5] and in [11] was inactive. Also, in test [7], the call was inactive.
For `N[C@@]1(C(=O)O)CS(=O)(=O)[C@H]2[C@H](C(=O)O)[C@H]21`, the call in test [1], in test [2], in test [3], in test [4], in test [5] and in [11] was inactive. Further, the compound was called inactive in test [7] and in test [12].
As to `c1cc(OCCN2CCCCC2)cc(-c2n[nH]c3ccc(-c4ncn[nH]4)cc23)c1`, the outcome in [1], in [2], in [3], in test [4], in test [5] and in test [11] was inactive. Also, the compound was called inactive in test [7] and in [12].
